# hcDAF12 agonist: H. contortus DAF-12 nuclear receptor activators, primary screen, cell-based, luminescence, HEK293, lit1-tk-luc reporter. HEK293 hcDAF-12 lit1-tk-luc reporter; 0% DMSO, 100% Δ7-dafachronic acid. actives 1.4% (n = 370,000). activation, % at 6.8 µM;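 active means activation above the mean of all tested compounds plus 3 SD, cut at about 5.5% in these data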;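 further: 100% = response to 3 µM Δ7-dafachronic acid high control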
# hgDAF12 agonist: H. glycines DAF-12 receptor agonists, primary screen, cell-based, luminescence, HEK293, GAL4 fusion, UAS-luciferase. actives 1.8% (n = 370,000). AID 687014, 2013. Nuclear hormone receptor DAF-12 (Heterodera glycines), GAL4 fusion. activation, % at 6.8 µM. HEK293 GAL4-hgDAF12 UAS-luciferase reporter, agonist luminescence; normalized to butyrate control;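 active means activation above a cutoff set at the mean of all screened compounds plus 3 SD, cut at about 10% in these data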;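 further: 0% = DMSO wells and 100% = sodium butyrate wells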
# ssDAF12 agonist: S. stercoralis DAF-12 nuclear receptor activators, primary screen, cell-based, luminescence, HEK293, GRIP1 co-expression, lit1-tk-luc. activation, % at 6.8 µM. AID 652126, 2013. Nuclear hormone receptor DAF-12 (Strongyloides stercoralis). actives 1% (n = 370,000). HEK293 ssDAF-12/GRIP1 lit1-tk-luc reporter; % of 3 µM dafachronic acid response;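 active means activation above the mean over all tested compounds plus 3 SD, cut at about 0.9% in these data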;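 further: 0% = DMSO-only wells and 100% = 3 µM delta7-dafachronic acid wells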
# DAX1 inh-1: DAX1 (NR0B1) inhibitors, primary screen, cell-based, HEK293, Gal4-DAX1, luciferase luminescence. Nuclear receptor subfamily 0 group B member 1 (Homo sapiens), P51843. HEK293 Gal4-DAX1 luciferase reporter. inhibition, % at 6.75 µM. actives 0.99% (n = 340,000). AID 504766, 2011;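 active means inhibition above the mean over all tested compounds plus 3 SD, cut at about 4.2% in these data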;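 further: 0% = DAX1-transfected cells with DMSO and 100% = empty-vector control cells with DMSO; inhibition shows as a rise in luminescence from relieved DAX1 repression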
# SMARCA2 activ: SMARCA2 (BRM) function activators, primary screen, cell-based, luminescence, high throughput. activation, % at 9.1 µM. actives 1% (n = 370,000). MG213 cells, MMTV-luciferase reporter, dexamethasone, overnight; in the data active means activation above about 7.8%;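 further: 0% = vehicle wells and 100% = reference activator wells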
# DAX1 inh-2: DAX1 (NR0B1) inhibitors on StAR promoter, primary screen, cell-based, luminescence, SF-1 (NR5A1), full-length DAX-1. HEK293T StAR-luciferase reporter, SF-1/DAX-1 repression relief. inhibition, % at 6.8 µM. actives 1.1% (n = 370,000). AID 652010, 2013;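 active means inhibition above the mean over all tested compounds plus 3 SD, cut at about 3.6% in these data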;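 further: 0% = DAX-1 cells with DMSO and 100% = cells lacking DAX-1 with DMSO; higher inhibition means more luminescence from relief of DAX-1 repression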
# hgDAF12 conf: H. glycines DAF-12 receptor agonists, confirmation, cell-based, luminescence, HEK293, GAL4-LBD fusion. shares compounds with hgDAF12 agonist. HEK293 GAL4-hgDAF12 luciferase reporter, agonist mode; percent of butyrate response. activation, % at 6.8 µM. actives 80% (n = 3,300);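 active means mean activation over triplicate wells above the hit cutoff derived from the earlier primary screen, cut at about 11% in these data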;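 further: 0% = DMSO low control and 100% = 2 mM sodium butyrate high control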
# LXRb DAF12 ctr: LXR agonists, Gal4 luciferase reporter, confirmation, counter-screen for hgDAF-12 agonist project, cell-based, luminescence, HEK293, H. glycines campaign | shares compounds with hgDAF12 agonist | 24 h | activation, % at 6.8 µM | 3,300 tested, under 10 active | AID 743051, 2013;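 active means mean activation of the triplicate above a set limit carried over from the primary screen, none filed active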
# Target sequence (P55055 whole entry, looked up, the tested form may be a part): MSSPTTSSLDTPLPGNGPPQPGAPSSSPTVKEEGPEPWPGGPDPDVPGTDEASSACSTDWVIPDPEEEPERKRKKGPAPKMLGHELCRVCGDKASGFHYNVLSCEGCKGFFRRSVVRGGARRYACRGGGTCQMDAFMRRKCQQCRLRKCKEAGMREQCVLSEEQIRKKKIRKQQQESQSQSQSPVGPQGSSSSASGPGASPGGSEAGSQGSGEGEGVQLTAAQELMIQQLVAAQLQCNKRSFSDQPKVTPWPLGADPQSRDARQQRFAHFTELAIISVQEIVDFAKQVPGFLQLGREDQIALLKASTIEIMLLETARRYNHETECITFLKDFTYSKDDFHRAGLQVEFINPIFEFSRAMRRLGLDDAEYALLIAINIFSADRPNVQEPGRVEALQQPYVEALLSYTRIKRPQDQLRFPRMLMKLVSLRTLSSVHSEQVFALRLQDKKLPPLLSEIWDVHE
# * hit, by the source's call; / = no result shown. The list is not random: actives were taken first. Their share in the collection is about 4.8%.
SMILES,hcDAF12 agonist,hgDAF12 agonist,ssDAF12 agonist,DAX1 inh-1,SMARCA2 activ,DAX1 inh-2,hgDAF12 conf,LXRb DAF12 ctr
COc1ccc(-n2c(SCc3nc4ccccc4[nH]3)nc3ccccc3c2=O)cc1,1,1,-1,/,-5,0,/,/
CCCn1cnc2cc(NC(=O)c3cccs3)ccc21,3,13*,0,2,0,1,10,0
C=CCO[C@H]1CN(C(=O)OC)[C@@H]2C[C@H]1Oc1ccccc12,1,2,-1,/,-4,1,/,/
Nc1nc2ccc(-c3nc4ccccc4o3)cc2s1,3,14*,1,2,1,3,13*,1
O=C(Nc1ccc(F)cc1)OCc1cn(Cc2cc(F)ccc2F)nn1,-1,1,-1,/,0,1,/,/
C/C(=N/NC(=O)c1ccoc1C)c1ccc(N2CCOCC2)cc1,3,19*,0,0,4,3.7*,3,0
COC(=O)c1ccc(/C=C(\C#N)c2ccccn2)cc1,3,15*,1.5*,5.0*,5,3,14*,1
CCCNC(=O)c1cc(S(=O)(=O)N2CCCCC2)ccc1N1CCOCC1,0,4,-1,0,2,0,/,/
CC(/C=C/c1ccccc1F)=N\NC(=O)c1ccccc1,2,14*,0,3,3,3,10,0
CCn1c(C)nc2cc(C(=O)N/N=C/c3ccccc3C)ccc21,3,14*,0,1,4,3,14*,1
Cc1cc(=O)[nH]c2cc(O)ccc12,0,-1,-1,2,-4,0,/,/
O=C(Cn1nnc(-c2ccccc2F)n1)Nc1ccc(Cl)cc1,-1,-2,-1,/,1,1,/,/
Cc1ccc(C(=O)Nc2ccccc2C(=O)NC(Cc2c[nH]c3ccccc23)C(=O)O)cc1 (stereo unspecified),1,4,0,0,0,0,/,/
CC(=O)Nc1cccc(-c2csc(Nc3ccc(Cl)cn3)n2)c1,2,13*,0,5.9*,3,3.8*,13*,1
CCOC(=O)[C@@]12CN(C(=O)OC(C)(C)C)CC=C1N(Cc1ccc(OC)cc1)C(=O)[C@H]2CC(=O)NCC12CC3CC(CC(C3)C1)C2,-3,2,-2,/,-3,-1,/,/
Clc1ccc(C2Nc3cccc4cccc(c34)N2)cc1,4,1,0,0,-3,-1,/,/
CCOc1ccc2nc(NC(=O)C3CCCO3)sc2c1 (stereo unspecified),4,18*,0,2,6,3,16*,1
CN(C)c1ccc(C(=O)OCC(=O)c2ccc[nH]2)cc1,4,15*,0,1,4,0,15*,0
CC(=O)Nc1cccc(-c2cn3ccc(C)cc3n2)c1,3,14*,0,0,5,3.9*,12*,1
